Reference: PubChem BioAssay AID932 (The Scripps Research Institute Molecular Screening Center, 2007)
Hit rate of the full screen: of about 200,000 compounds, about 5,100 (2.5%) were called active. The full list was thinned out, with actives kept by preference. Unmarked numbers belong to inactive results.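 Rule for the calls: active = activation above the screen-wide mean activation plus 3 SD (cut at about 130% in these data); inactive = the rest.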

Assay: potentiators of IFN-gamma driven STAT1 reporter – cell-based, HTS, luciferase reporter, primary screen (AID 932);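 note: raw ratio to IFN-gamma control signal so 100% means no change and 0% no light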
Details: NIH 3T3 STAT1-luciferase reporter, luminescence, at 5.5 µM, active compounds read high, 100% = IFN-gamma alone, no compound
Compound `O=C(Nc1cccc(C(F)(F)F)c1)c1ccc(N2CCNCC2)c([N+](=O)[O-])c1` has an activation (% of control) of 90.2%. `CSc1ncccc1C(=O)Nc1nc2ccc(F)cc2s1` showed an activation (% of control) of 123%. In the case of `O=C(Nc1ccn(Cc2ccccc2)n1)c1cccc(F)c1`, the activation (% of control) is reported as 131% (active). `Cc1cccc(C)c1NC(=O)C(c1ccccc1)N1CC(=O)Nc2ccccc21` (stereo not drawn) showed an activation (% of control) of 94.6%. `COc1ccc(OC)c(N=Cc2c(O)[nH]c3ccccc23)c1` showed an activation (% of control) of 115%. For `CCOc1ccc(OCc2cccc(C(=O)N(CC)CC)c2)cc1`, the activation (% of control) was 43.9%. In the case of `O=C(Nc1ccc(Br)cn1)c1ccc([N+](=O)[O-])cc1Cl`, the activation (% of control) is reported as 142% (active). Compound `COc1cc(C)c(Cl)cc1S(=O)(=O)n1ccnc1` has an activation (% of control) of 92.5%. With `Cc1csc(NC(=O)Nc2ccccc2[N+](=O)[O-])n1` the activation (% of control) was 133% (active). Compound `CC1=CC2=NC(=O)CC(C)(C(=O)N(CC(=O)NC(C)(C)C)Cc3ccccc3)N2C=C1` (stereo not drawn) has an activation (% of control) of 106%. Work on `O=C(O)Cc1sc(-c2ccc(C(=O)O)cc2)nc1-c1ccccc1` yielded an activation (% of control) of 93.7%. `CCOC(=O)N1CCN(c2cc(C)c([N+](=O)[O-])cc2F)CC1` gave an activation (% of control) of 77.6%. Compound `COc1cccc(C(=O)Nc2nc3ccc(S(C)(=O)=O)cc3s2)c1` has an activation (% of control) of 119%. In the case of `COc1cccc(-c2nc3cc(C)ccc3o2)c1`, the activation (% of control) is reported as 106%. Compound `COc1ccc(C2CC(c3cccs3)=Nc3ccccc3S2)cc1OC` (stereo not drawn) has an activation (% of control) of 106%. With `COc1ccc(-n2cnc3cc(C(=O)NC4CCCC4)ccc32)cc1` the activation (% of control) was 110%. With `O=C(OCc1ccccc1F)c1ccc2c(c1)OCCO2` the activation (% of control) was 139% (active). Work on `Cn1c(SCC(=O)NC2CCCCC2)nnc1-c1ccc(N)cc1` yielded an activation (% of control) of 101%. `CCN1CCC2(CC1)N=C(c1ccc(F)cc1)C(=S)N2C(=O)c1ccc(C)cc1` gave an activation (% of control) of 111%. In the case of `O=c1c(Cl)c(NC2CC2)cnn1-c1ccccc1`, the activation (% of control) is reported as 108%. Compound `O=C(O)c1ccc2c(c1)C(=O)N(c1ccc(/C=C/C(=O)c3ccccc3)cc1)C2=O` has an activation (% of control) of 99.8%. `Cc1cc(C(=O)Nc2ccccc2N2CCOCC2)c2ccccc2n1` showed an activation (% of control) of 102%. `c1ccc2[nH]c(NCCN3CCOCC3)nc2c1` gave an activation (% of control) of 99.9%. In the case of `NS(=O)(=O)c1ccc(NC(=S)NNC(=O)c2cccs2)cc1`, the activation (% of control) is reported as 104%. With `CC(=O)Nc1cccc(-c2cnc3ccccc3n2)c1` the activation (% of control) was 159% (active). Compound `CC(=O)c1sc(NC(=O)c2cccc3ccccc23)nc1C` has an activation (% of control) of 114%. For `Cc1ccc(-n2nc3cc(C)c(NC(=O)c4cccnc4)cc3n2)cc1`, the activation (% of control) was 118%. `Cc1cccc(NC(=S)NC(=O)c2ccc(Br)o2)c1` showed an activation (% of control) of 125%.
